# Source: PubChem BioAssay (The Scripps Research Institute Molecular Screening Center)
# PPARg SRC1 recr = agonists of human PPARgamma SRC-1 coactivator recruitment | hit rate 0.41% among 200,000 | activation, % at 8 µM | P37231 | PPARgamma-SRC-1 coactivator recruitment biochemical assay; in the data active = activation above about 19%
# SRC1 TRFRET art = TR-FRET artefact, counter-screen to PPARgamma/SRC-1 agonist assay. TR-FRET detection artefact counter-screen, emission ratio; hits give high values. TR-FRET ratio at 8 µM. hit rate 0.34% among 99,000; in the data active = TR-FRET ratio above about 2300
# PPARg SRC3 recr = agonists of human PPARgamma SRC-3 coactivator recruitment; P37231; biochemical PPARgamma/SRC-3 coactivator recruitment assay; activation, % at 8 µM; hit rate 0.26% among 200,000; AID 731; in the data active = activation above about 23%
# SRC2 TRFRET art = TR-FRET artefact, counter-screen to PPARgamma/SRC-2 agonist assay; hits give high values; TR-FRET ratio at 8 µM; hit rate 0.4% among 200,000; AID 1049
# SRC3 TRFRET art = flags TR-FRET format artefacts in PPARgamma SRC-3 recruitment agonist screen. AID 1048. hit rate 0.39% among 99,000. TR-FRET artefact counter-screen, PPARgamma/SRC-3 format; hits give high values. TR-FRET ratio at 8 µM
# PPARg SRC-2 ag = agonists of SRC-2 recruitment by human PPARgamma. PPARgamma LBD-SRC-2 recruitment, biochemical. activation, % at 8 µM. AID 1032. hit rate 0.34% among 200,000. P37231; in the data active = activation above about 22%
# PPARg SRC2 conf = confirmation of agonists of SRC-2 recruitment by human PPARgamma; shares compounds with PPARg SRC3 recr; biochemical SRC-2 recruitment by PPARgamma; activation, % at 8 µM; hit rate 52% among 790; AID 1297; in the data active = activation above about 22%
# PPARg SRC1 ag = confirmation of agonists of SRC-1 recruitment by human PPARgamma. shares compounds with PPARg SRC3 recr. PPARgamma–SRC-1 coactivator recruitment biochemical assay. activation, % at 8 µM. hit rate 43% among 790; in the data active = activation above about 20%
# PPARg SRC3 ag = confirmation of agonists of SRC-3 recruitment by human PPARgamma; shares compounds with PPARg SRC3 recr; biochemical PPARgamma-SRC-3 coactivator recruitment, agonist mode; activation, % at 8 µM; hit rate 29% among 790; in the data active = activation above about 24%
# Hits are given with their value; . = inactive; / = not tested or not shown. Rows were chosen to be rich in hits. Some 0.9% of all compounds tested hit in one or more screens of this group. Cut-off read from the data, not from the text of the source, unless noted: active = TR-FRET ratio above about 2000; inactive = the rest.
SMILES,PPARg SRC1 recr,SRC1 TRFRET art,PPARg SRC3 recr,SRC2 TRFRET art,SRC3 TRFRET art,PPARg SRC-2 ag,PPARg SRC2 conf,PPARg SRC1 ag,PPARg SRC3 ag
O=C(N/N=C/c1c(O)n(CCc2ccccc2)c(=O)[nH]c1=O)c1ccncc1,.,.,.,2004,.,.,/,/,/
Cn1c(=O)n(CC(=O)N2CCC3(CC2)OCCO3)c(=O)c2ccccc21,.,.,.,.,.,.,/,/,/
COC(=O)c1c(N)n(Cc2ccc(OC)cc2)c2nc3ccccc3nc12,.,2577,.,.,.,.,/,/,/
O=C(O)c1cccc2nc3ccccc3nc12,.,.,.,.,.,.,.,.,.
O=c1c2ccccc2nc(-c2ccc(Cl)cc2Cl)n1-c1nccs1,.,.,.,.,.,.,/,/,/
CCn1c(=O)cc(SCC(=O)N2CCC3(CC2)OCCO3)c2ccccc21,64.9,/,102.1,2944,/,61.0,36.9,24.7,26.4
CN(C)c1ccc(/C=C/c2cc[n+](C)c3ccccc23)cc1,83.3,3265,61.1,2947,2979,61.0,65.2,49.5,42.9
CN1C(=O)CN=C(c2ccccc2)c2cc([N+](=O)[O-])ccc21,.,.,.,.,.,.,/,/,/
CSc1ccc(CN2CCN(C(=O)COc3cccc(C)c3)CC2)cc1,.,.,.,.,.,.,/,/,/
C[C@@H]1C(=O)O[C@@H]2[C@H](O)C34[C@@H]5OC(=O)C3(O[C@H]3OC(=O)[C@H](O)C34[C@H](C(C)(C)C)[C@H]5O)[C@@]12O (stereo not given in full),.,.,.,.,.,.,/,/,/
CN(C)c1ccc(/C=C/C=C2/C(=O)NC(=O)N(c3ccccc3)C2=O)cc1,49.2,2995,49.8,2441,2895,29.1,70.2,46.7,47.4
COc1ccc(-c2cc(=NCCC(=O)O)c3cc(C)ccc3o2)cc1,.,.,.,.,.,.,/,/,/
